Measured values from the supplement of paper PMC7156485.

tested on: HCC1569; test: H1.0 immunofluorescence intensity relative to DMSO (% of DMSO); higher = stronger H1.0 induction, active = 140 or more; conditions: concentration: 10 µM; 24 h
Procedure, shortened: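 H1.0 nuclear intensity or cell number is stated as percent of the plate control, based on the median of replicates, and HCC1569 values were smoothed for positional effects. These came from HCC1569 and TDF cells treated with compounds at 10 µM for 24 h at 37 °C in triplicate, then fixed in 3.7% formaldehyde and stained with a rabbit anti-H1.0 antibody, an AlexaFluor 647 secondary and DAPI.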
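Further: TDF is a line of transformed human dermal fibroblasts of mesenchymal origin.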

Row | Compound | H1.0 immunofluorescence intensity
1 | CC(N)(Cc1ccc(O)c(O)c1)C(=O)O (stereo not given) [Methyldopa] | 94 (inactive)
2 | O=C(O)c1ccc(O)c2ncccc12 [8-hydroxy-5-quinolinecarboxylic acid] | 98 (inactive)
3 | C[N+]1(CCCCC[N+]2(C)CCCC2)CCCC1.O=C([O-])C(O)C(O)C(=O)O.O=C([O-])C(O)C(O)C(=O)O [Pentolinium di[L(+)-tartrate]] | 101 (inactive)
4 | Cc1nc2cc3nc(-c4cccs4)cnc3cc2n1C | 94.7 (inactive)
5 | Clc1cccc(CNC2=Nc3ccccc3NC23CCNCC3)c1 | 124 (inactive)
6 | O=C(NC(NC(=S)Nc1ccc(F)c([N+](=O)[O-])c1)C(Cl)(Cl)Cl)C(c1ccccc1)c1ccccc1 (stereo not given) | 190 (active)
7 | CN(C)CCCC1(c2ccc(F)cc2)OCc2cc(C#N)ccc21 (stereo not given) [Escitalopram] | 93.5 (inactive)
8 | COc1cc(-c2oc3cc(O)cc(O)c3c(=O)c2OC2OC(CO)C(O)C(O)C2O)cc(OC)c1O (stereo not given) [Syringetine-3-glucoside] | 90.4 (inactive)
9 | CCc1nn(CCCN2CCN(c3cccc(Cl)c3)CC2)c(=O)n1CCOc1ccccc1 | 122 (inactive)
10 | C[C@]12CCC(=O)C=C1CC[C@@H]1[C@@H]2[C@@H](O)C[C@@]2(C)[C@H]1CC[C@]2(O)C(=O)COC(=O)CCC(=O)[O-].[Na+] | 103 (inactive)
11 | COc1ccc(-c2nn3c(-c4ccccn4)nnc3s2)cc1OC | 111 (inactive)
12 | CCOC(=O)C1=C(C)NC(C)=C(C(=O)OC)C1c1cccc(Cl)c1Cl (stereo not given) [Felodipine] | 97.5 (inactive)
13 | O=C1Nc2cc(Br)ccc2C1=C1N=c2ccccc2=C1NO [(2'Z,3'E)-6-Bromoindirubin-3'-oxime] | 171 (active)
14 | CC1=CC(=O)c2ccccc2C1=O [Menadione] | 91.9 (inactive)
15 | CN(C)CCOc1ccc(-c2nc(=c3ccc4c(c3)CCC=4N=O)c(=C3C=CNC=C3)[nH]2)cc1 | 132 (inactive)
16 | S=C(NCc1ccc2c(c1)OCO2)N1CCN(c2ncnc3c2oc2ccccc23)CC1 | 132 (inactive)
17 | N#CC(=Cc1ccc(O)cc1)C(N)=C(C#N)C#N | 110 (inactive)
18 | O=C1NCCc2[nH]c(-c3ccncc3)cc21 [Cdc7/Cdk9 Inhibitor] | 115 (inactive)
19 | O=c1cc(N2CCOCC2)oc2c(-c3ccccc3)cccc12 | 155 (active)
20 | O.O.O=c1c(O)c(-c2ccc(O)c(O)c2)oc2cc(O)cc(O)c12 | 116 (inactive)

Row | Compound | H1.0 immunofluorescence intensity
21 | CCC1=C(C)CN(C(=O)NCCc2ccc(S(=O)(=O)NC(=O)NC3CCC(C)CC3)cc2)C1=O (stereo not given) [Glimepiride] | 106 (inactive)
22 | COC1(NC(=O)CSCC#N)C(=O)N2C(C(=O)[O-])=C(CSc3nnnn3C)CSC21.[Na+] (stereo not given) [Cefmetazole sodium] | 89.6 (inactive)
23 | COc1ccccc1OCC(O)CO (stereo not given) [Guaifenesin] | 116 (inactive)
24 | CCOc1nc2cccc(C(=O)O)c2n1Cc1ccc(-c2ccccc2-c2nc(=O)o[nH]2)cc1 | 137 (inactive)
25 | CC(=O)CC/C=C(\C)CC/C=C(\C)CC/C=C(\C)CCC=C(C)C | 105 (inactive)
26 | CC(C)(C)C(=O)C(Oc1ccc(Cl)cc1)n1ccnc1 (stereo not given) [Climbazole] | 99.3 (inactive)
27 | CCN(CC)CC(=O)Nc1c(C)cccc1C.Cl.O [Lidocaine.HCl.H2O] | 103 (inactive)
28 | O=C1OC(=O)C2C3CCC(O3)C12 (stereo not given) [Norcantharidin] | 103 (inactive)
29 | C=CCc1ccc(O)c(OC)c1 [Eugenol] | 95.1 (inactive)
30 | OCCN(CCO)c1nc(N2CCCCC2)c2nc(N(CCO)CCO)nc(N3CCCCC3)c2n1 [Dipyridamole] | 98.9 (inactive)
31 | COC(=O)C(=C1OC(=O)C(c2ccccc2)=C1O)c1ccccc1 [Vulpinic acid] | 91.2 (inactive)
32 | O=C(Cc1ccc(Cl)c(Cl)c1)OCCN1CCCC1.O=C(O)C(=O)O [AC 915 oxalate] | 99 (inactive)
33 | O=C1NC(=O)C(c2ccccc2)(c2ccccc2)N1 [Phenytoin] | 110 (inactive)
34 | CCCCCCCCC=CCCCCCCCC(=O)OCC(CO)OC(=O)CCCCCCCC=CCCCCCCCC (stereo not given) [1,2-Dioleoyl-glycerol (18:1)] | 101 (inactive)
35 | O=C(O)C(=S)Cc1ccc(I)cc1 [(2Z)-3-(4-iodophenyl)-2-sulfanyl-2-propenoic acid] | 94.8 (inactive)
36 | CC(N)(Cc1ccc(O)c(O)c1)C(=O)O (racemic) | 98.2 (inactive)
37 | COc1ccc2cc1Oc1ccc(cc1)CC1c3cc(c(OC)cc3CCN1C)Oc1c(OC)c(OC)c(OC)c3c1C(C2)N(C)CC3 (stereo not given) [Hernandezine] | 110 (inactive)
38 | NNCCc1ccccc1.O=S(=O)(O)O [Phenelzine sulfate] | 74.3 (inactive)
39 | CN(C)CCCSc1ccccc1NC(=O)C=Cc1ccccc1 [Cinanserin] | 107 (inactive)
40 | O=c1oc2cc(O)ccc2c2oc3cc(O)ccc3c12 [Coumestrol] | 94.6 (inactive)
